KCNQ2 pot = potentiators of rat KCNQ2 potassium channel | CHO-K1 KCNQ2, FluxOR thallium flux fluorescence; hits give high values | AID 2239, 2010 | B-score at 10 µM | 310,000 tested, 0.54% active;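 active means fluorescence ratio B-score at least 3 SD of library B-scores, with initial fluorescence B-score within 3 of them, cut at about 5.3 in these data; same plate scores as AID 2156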;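 further: B-score of peak minus minimum over baseline fluorescence ratio after K+ and Tl+ stimulus; positive B-score means potentiation of KCNQ2 with more thallium influx and brighter signal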
KCNQ2 block = rat KCNQ2 potassium channel inhibitors, primary screen, cell-based, CHO-K1, FluxOR thallium flux, B-score; Potassium voltage-gated channel subfamily KQT member 2 (Rattus norvegicus), O88943; 20 min; hits give low values; AID 2156, 2009; B-score at 10 µM; 310,000 tested, 1.1% active;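 active means fluorescence ratio B-score at most minus 3 library SDs, with starting brightness B-score within 2 library SDs, cut at about -5.5 in these data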
KCNQ2 inh conf = rat KCNQ2 potassium channel inhibitors, confirmation, cell-based, thallium flux; AID 493025, 2011; shares compounds with KCNQ2 block; activity change, negative = inhibition, % at 10 µM; KCNQ2-expressing cells, inhibition; hits give low values; 1,000 tested, 57% active
KCNQ1 spec = human KCNQ1 channel inhibition, counter-screen for KCNQ2 inhibitor project, cell-based, FluxOR thallium flux; 1,000 tested, 15% active; shares compounds with KCNQ2 block; KCNQ1-expressing cells, FluxOR thallium flux fluorescence; hits give low values; activity change, negative = inhibition, % at 10 µM; AID 493026, 2011;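 active means activity change at least 3 SD of negative controls below their mean in both duplicate wells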;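 further: CHO cells stably transfected with KCNQ1 and depolarized by potassium stimulus; peak minus minimum fluorescence over baseline after thallium addition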
Target sequence (P51787 whole entry, looked up): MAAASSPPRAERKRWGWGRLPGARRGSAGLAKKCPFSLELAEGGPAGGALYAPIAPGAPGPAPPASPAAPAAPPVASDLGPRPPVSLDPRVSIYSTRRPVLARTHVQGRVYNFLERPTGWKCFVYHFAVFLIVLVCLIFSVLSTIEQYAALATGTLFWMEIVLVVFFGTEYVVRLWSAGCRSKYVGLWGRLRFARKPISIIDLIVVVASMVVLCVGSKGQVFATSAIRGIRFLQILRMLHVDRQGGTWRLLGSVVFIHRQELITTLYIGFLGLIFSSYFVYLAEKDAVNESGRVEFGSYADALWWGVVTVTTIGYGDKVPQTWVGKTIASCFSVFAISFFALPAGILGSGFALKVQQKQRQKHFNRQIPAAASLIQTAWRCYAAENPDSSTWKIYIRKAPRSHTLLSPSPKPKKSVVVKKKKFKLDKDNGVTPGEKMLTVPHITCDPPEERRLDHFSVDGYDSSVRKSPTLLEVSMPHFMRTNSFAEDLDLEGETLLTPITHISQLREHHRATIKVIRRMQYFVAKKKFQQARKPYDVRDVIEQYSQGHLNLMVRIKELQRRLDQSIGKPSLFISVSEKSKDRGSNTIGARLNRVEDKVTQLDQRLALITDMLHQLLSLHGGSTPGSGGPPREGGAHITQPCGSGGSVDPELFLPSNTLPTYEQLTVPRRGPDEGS
CHO Tl ctr = thallium flux change in parental CHO cells, counter-screen for KCNQ2 inhibitor project. hits give low values. shares compounds with KCNQ2 block. 1,000 tested, 14% active. activity change, % at 10 µM
KCNQ2 patch conf = rat KCNQ2 channel inhibitors, confirmation, cell-based, automated patch clamp, single concentration; shares compounds with KCNQ2 block; KCNQ2-expressing cells, automated patch clamp current; calls only at 10 µM; 550 tested, 49% active
A number is an active result; n = inactive; x = not tested or not shown; + = active, no number. Hits are enriched below; roughly 1.6% of the tested compounds scored in any of these assays. Unless noted, how the calls were made is not given here.

SMILES | KCNQ2 pot | KCNQ2 block | KCNQ2 inh conf | KCNQ1 spec | CHO Tl ctr | others
COc1ccc(/C=N/Nc2cc(C)nc3ccc(OC)cc23)c(OC)c1 | n | -9 | -41% | -32% | -24% | KCNQ2 patch conf=n
FC(F)(F)c1cnc(COc2ccc(Cl)cc2Cl)c(Cl)c1 | x | n | x | x | x
COc1ccc(CN(C)CC2CCCN(CCc3ccc(F)cc3)C2)c(OC)c1OC (stereo not given) | x | n | x | x | x
CCOC(CNC(=O)C(=O)Nc1cc2c3c(c1)CCC(=O)N3CCC2)OCC | n | n | x | x | x
CN(C)c1nc(NCc2ccccc2)nc(SCC(=O)Nc2ccccc2Cl)n1 | n | -6.9 | n | n | n
CN1CCN(Cn2cc(/C=C/C(=O)c3ccccc3)c3ccccc32)CC1 | n | -9.2 | -34% | n | n | KCNQ2 patch conf=+
OCCNCc1cc(Br)ccc1OCc1ccc(Cl)cc1 | n | n | x | x | x
O=C(OCC(=O)N(Cc1ccccc1)Cc1ccccc1)c1ccccc1NCCO | n | -7.5 | -34% | n | n | KCNQ2 patch conf=+
CCCN(CC(=O)Nc1ccccc1OC)C(=O)c1cc(-c2cccs2)nn1-c1ccccc1 | n | -9.3 | -32% | n | n | KCNQ2 patch conf=+
COc1cccc(CC(=O)N2CCC(n3nccc3NC(=O)C3CCOC3)CC2)c1 (stereo not given) | x | n | x | x | x
Cc1ccc(C2C(C=Nc3c(C)n(C)n(-c4ccccc4)c3=O)=C(c3ccccc3)Oc3ccccc32)cc1 (stereo not given) | n | -11 | -24% | n | n | KCNQ2 patch conf=n
Cc1cccc(-c2noc(CCCC(=O)NC3CCCC3)n2)c1 | n | n | x | x | x
O=C(N/N=C/c1ccccc1)c1ccc(OCc2ccccc2)cc1 | n | n | x | x | x
COc1ccc(CNC(=O)c2nc(S(=O)(=O)Cc3ccccc3)ncc2Cl)cc1 | x | n | x | x | x
Cc1c(C(=O)Oc2cccc3ccccc23)cnn1-c1ccccc1 | n | -9.3 | n | n | n
C=CCn1c(CCCNC(=O)C(C)(C)C)nc2ccccc21 | n | n | x | x | x
CC(C)=CC(=O)OCC(=O)NC1CCCc2ccccc21 (stereo not given) | n | -6.7 | n | n | n
COc1cccc(C(=O)NNC(=O)Cc2ccc([N+](=O)[O-])cc2)c1 | x | n | x | x | x
CCN(CC)S(=O)(=O)c1ccc(N2CCOCC2)c(NC(=S)NC(=O)c2ccco2)c1 | n | -7.3 | -34% | n | n | KCNQ2 patch conf=+
COc1ccc(C)cc1S(=O)(=O)N(CC(=O)Nc1cccc([N+](=O)[O-])c1)c1ccccc1 | n | n | x | x | x
O=C(NNC(=O)c1ccc2c(c1)OCO2)NC1CCCCC1 | x | n | x | x | x
C=CCn1c(COc2ccc(Cl)cc2)nnc1SCC(=O)N/N=C/c1cccc(O)c1 | n | n | x | x | x
COC(=O)c1c(NC(=O)CN2CCCc3ccccc32)sc(C)c1C | n | -7.7 | -38% | -33% | -33% | KCNQ2 patch conf=n
CCN1CCN(c2nc3c(C)cccn3c(=O)c2C=C(C#N)C#N)CC1 | x | n | x | x | x
O=C(C[n+]1cccc(CO)c1)Nc1nc2ccccc2s1 | x | n | x | x | x
SMILES | KCNQ2 pot | KCNQ2 block | KCNQ2 inh conf | KCNQ1 spec | CHO Tl ctr | others
CC1(C)Cc2c(cnn2-c2ccc(F)cc2)C(NC(=O)CCN2CCCCC2=O)C1 (stereo not given) | n | n | x | x | x
CCOC(=O)N1CCN(C(=O)c2cn(CC(C)C)c(=O)c3c2c2ccccc2n3C)CC1 | x | n | x | x | x
COc1ccc(CNC(=O)C(c2cccs2)N(Cc2ccco2)C(=O)Cc2cccs2)cc1 (stereo not given) | n | -14 | -29% | n | n | KCNQ2 patch conf=+
O=C(CC(NC(=O)c1ccccc1Cl)c1ccccc1)NCCc1ccc(Cl)cc1 (stereo not given) | x | n | x | x | x
O=C(CSc1nnnn1-c1ccc2c(c1)OCCO2)N1CCN(C(=O)c2ccco2)CC1 | n | n | x | x | x
COc1cccc(OC)c1C(=O)NC(=S)NCc1cccnc1 | n | n | x | x | x
COc1cccc(Oc2ccc(C(F)(F)F)cc2NC(=O)c2cccc(F)c2)c1 | n | -7.1 | -26% | n | n | KCNQ2 patch conf=n
Cc1cc(CN(C)C)c(O)c(C2(C)CCCCC2)c1 | n | -9.1 | n | n | n
CC(C)(C)c1ccc(/C([O-])=C(/C(=S)NCc2ccco2)[n+]2ccccc2)cc1 | n | n | x | x | x
CCOc1ccc(C(C)NC(=S)NCc2ccc(F)cc2)cc1 (stereo not given) | n | n | x | x | x
COc1ccc(C(C(=O)NC(C)(C)C)N(C(=O)CCC(=O)Nc2cc(C)on2)c2c(C)cccc2C)cc1 (stereo not given) | x | n | x | x | x
Cn1c(=O)c(C(=O)c2ccccc2)nc2ccccc21 | n | n | x | x | x
O=C(c1ccc(-c2ccccc2)cc1)N1CCN(c2ccccn2)CC1 | n | n | x | x | x
COc1ccc(NC(=O)Cn2c(=O)n(CC(=O)NCc3ccco3)c(=O)c3ccccc32)cc1 | x | n | x | x | x
O=C(COC(=O)CCSc1ccc(Cl)cc1)NCCc1ccccc1 | x | n | x | x | x
CCN(CC)S(=O)(=O)c1cccc(N=Nc2c(O)c3ccccc3oc2=O)c1 | x | n | x | x | x
Cc1nn(Cc2ccc([N+](=O)[O-])cc2)c(=O)n1-c1ccccc1 | n | n | x | x | x
CCOC(=O)C1(CC2CCCCO2)CCN(C(=O)Nc2ccccc2CC)CC1 (stereo not given) | x | n | x | x | x
CCCCn1c(NCc2ccc3c(c2)OCO3)nc2ccccc21 | n | -8.51 | -33.0% | n | n | KCNQ2 patch conf=+
Cc1nc(NC(=O)C2CC2)sc1C(=O)N1CCCCC1 | n | n | x | x | x
CC(C)(C)OC(=O)N[C@@H](CC(=O)OCc1ccccc1)C(=O)O | x | n | x | x | x
O=C(COc1ccc(F)cc1)N(c1ccccn1)C1CCCCC1 | n | -6.8 | -28% | n | n | KCNQ2 patch conf=+
CCOC(=O)c1cnc2ccccc2c1Nc1cccc(C(=O)O)c1 | n | n | x | x | x
N/C(=N\OC(=O)CC1CCCCC1)c1ccc([N+](=O)[O-])cc1 | x | n | x | x | x
COc1cc(C2CC(=O)Nc3ccccc3S2)cc(OC)c1OC (stereo not given) | n | -8.5 | n | n | n
Cc1sc2nc(SCC(=O)N(C)c3ccccc3)n(C)c(=O)c2c1C | x | n | x | x | x
CC(C)CC(=O)N1CCN(C(=O)c2ccc(F)cc2)CC1 | n | n | x | x | x
Cc1cc2cc(C(c3nnnn3CC3CCCO3)N3CCCc4ccccc43)c(=O)[nH]c2cc1C (stereo not given) | n | n | x | x | x

Screening data deposited in PubChem BioAssay by Johns Hopkins Ion Channel Center.
